In PMC7862700, “An all-to-all approach to the identification of sequence-specific readers for epigenetic DNA modifications on cytosine”:

Columns and labels:
Assay in all cases: DAPPL (digital affinity profiling via proximity ligation, sequencing); 10 mM Tris-HCl pH 7.5, 50 mM NaCl, 1 mM DTT, 4% glycerol, room temperature, 30 min; GST-TFs on glutathione beads, 16-mer random dsDNA library, 0.1% formaldehyde crosslink after washing; high values mean tight binding
[1] = target: T1, FLI1 (Homo sapiens, UniProt Q01543 1-452); conditions: protein: recombinant; tags: N-terminal GST; dsDNA, one strand shown
T1 sequence: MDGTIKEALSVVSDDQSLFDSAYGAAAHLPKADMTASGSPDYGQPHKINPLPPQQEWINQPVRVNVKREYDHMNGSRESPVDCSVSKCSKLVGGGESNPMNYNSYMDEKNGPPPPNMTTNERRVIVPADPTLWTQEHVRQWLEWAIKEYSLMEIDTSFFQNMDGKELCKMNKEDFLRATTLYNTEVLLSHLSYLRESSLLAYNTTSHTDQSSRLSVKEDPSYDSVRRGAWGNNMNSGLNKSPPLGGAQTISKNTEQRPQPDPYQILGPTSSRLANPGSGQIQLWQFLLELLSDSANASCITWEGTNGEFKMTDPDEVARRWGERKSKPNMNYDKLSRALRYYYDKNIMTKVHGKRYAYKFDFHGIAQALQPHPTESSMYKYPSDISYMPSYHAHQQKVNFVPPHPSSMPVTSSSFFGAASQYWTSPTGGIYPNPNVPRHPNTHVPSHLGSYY
Outline: (§1)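 A tag-only sample was pooled with DNA-barcoded human transcription factors that had been expressed in yeast as GST fusions and captured on glutathione beads. The pools were incubated for 30 min at room temperature with 200 nmole of a random double-stranded 16-mer DNA library in Tris/NaCl/DTT/glycerol buffer, then washed, crosslinked with 0.1% formaldehyde, proximity-ligated (BsaI/T4 ligase, 1 h, 37 °C), PCR-amplified and sequenced on an Illumina NextSeq500. Binding signal is each hexamer's read frequency for a factor divided by its frequency for the tag-only sample.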

[2] = target: T2, ELK1 (Homo sapiens, UniProt P19419 1-428); conditions: protein: recombinant; tags: N-terminal GST; dsDNA, one strand shown
T2 sequence: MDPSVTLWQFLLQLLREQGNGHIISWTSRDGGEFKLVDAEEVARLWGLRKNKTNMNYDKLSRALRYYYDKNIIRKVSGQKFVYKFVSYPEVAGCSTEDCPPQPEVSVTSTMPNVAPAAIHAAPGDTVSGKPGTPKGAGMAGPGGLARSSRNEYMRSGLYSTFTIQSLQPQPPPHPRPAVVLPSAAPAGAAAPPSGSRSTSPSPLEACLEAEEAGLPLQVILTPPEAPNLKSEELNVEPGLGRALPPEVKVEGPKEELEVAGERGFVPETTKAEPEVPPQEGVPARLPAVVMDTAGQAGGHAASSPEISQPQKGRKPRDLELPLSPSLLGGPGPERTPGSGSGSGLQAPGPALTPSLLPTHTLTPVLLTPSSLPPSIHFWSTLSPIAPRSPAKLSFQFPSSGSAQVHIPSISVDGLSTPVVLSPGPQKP
Outline: as §1

[3] = target: T3, GABPA (Homo sapiens, UniProt Q06546 1-454); conditions: protein: recombinant; tags: N-terminal GST; dsDNA, one strand shown
T3 sequence: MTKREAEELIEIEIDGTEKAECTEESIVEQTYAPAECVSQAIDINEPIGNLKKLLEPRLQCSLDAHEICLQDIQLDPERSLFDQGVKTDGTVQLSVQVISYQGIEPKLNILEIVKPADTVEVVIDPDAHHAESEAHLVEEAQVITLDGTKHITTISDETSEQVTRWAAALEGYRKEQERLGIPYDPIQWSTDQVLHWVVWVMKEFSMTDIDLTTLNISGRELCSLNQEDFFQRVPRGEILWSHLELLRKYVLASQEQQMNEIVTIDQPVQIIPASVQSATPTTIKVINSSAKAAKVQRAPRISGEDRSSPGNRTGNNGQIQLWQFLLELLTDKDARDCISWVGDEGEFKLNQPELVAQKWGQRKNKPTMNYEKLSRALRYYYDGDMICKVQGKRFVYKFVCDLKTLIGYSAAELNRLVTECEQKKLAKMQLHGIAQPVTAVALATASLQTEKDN
Outline: as §1

[4] = target: T4, ERG (Homo sapiens, UniProt P11308 1-479); conditions: protein: recombinant; tags: N-terminal GST; dsDNA, one strand shown
T4 sequence: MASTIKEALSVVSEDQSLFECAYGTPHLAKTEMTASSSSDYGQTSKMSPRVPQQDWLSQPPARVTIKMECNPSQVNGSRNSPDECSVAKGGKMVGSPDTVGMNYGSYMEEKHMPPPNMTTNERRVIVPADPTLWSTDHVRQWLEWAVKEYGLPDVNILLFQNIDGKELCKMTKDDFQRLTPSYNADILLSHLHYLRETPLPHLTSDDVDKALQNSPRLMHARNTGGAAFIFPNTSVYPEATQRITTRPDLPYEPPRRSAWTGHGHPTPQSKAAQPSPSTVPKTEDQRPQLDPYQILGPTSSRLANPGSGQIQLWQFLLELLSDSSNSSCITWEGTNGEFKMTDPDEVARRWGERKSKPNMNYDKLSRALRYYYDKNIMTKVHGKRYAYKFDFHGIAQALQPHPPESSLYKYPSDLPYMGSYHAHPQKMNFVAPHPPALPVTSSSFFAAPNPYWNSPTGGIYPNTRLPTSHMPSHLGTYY
Outline: as §1

[5] = target: ELF1 (Homo sapiens, UniProt P32519 1-619); conditions: protein: recombinant; tags: N-terminal GST; dsDNA, one strand shown
Sequence of ELF1 (P32519 whole entry): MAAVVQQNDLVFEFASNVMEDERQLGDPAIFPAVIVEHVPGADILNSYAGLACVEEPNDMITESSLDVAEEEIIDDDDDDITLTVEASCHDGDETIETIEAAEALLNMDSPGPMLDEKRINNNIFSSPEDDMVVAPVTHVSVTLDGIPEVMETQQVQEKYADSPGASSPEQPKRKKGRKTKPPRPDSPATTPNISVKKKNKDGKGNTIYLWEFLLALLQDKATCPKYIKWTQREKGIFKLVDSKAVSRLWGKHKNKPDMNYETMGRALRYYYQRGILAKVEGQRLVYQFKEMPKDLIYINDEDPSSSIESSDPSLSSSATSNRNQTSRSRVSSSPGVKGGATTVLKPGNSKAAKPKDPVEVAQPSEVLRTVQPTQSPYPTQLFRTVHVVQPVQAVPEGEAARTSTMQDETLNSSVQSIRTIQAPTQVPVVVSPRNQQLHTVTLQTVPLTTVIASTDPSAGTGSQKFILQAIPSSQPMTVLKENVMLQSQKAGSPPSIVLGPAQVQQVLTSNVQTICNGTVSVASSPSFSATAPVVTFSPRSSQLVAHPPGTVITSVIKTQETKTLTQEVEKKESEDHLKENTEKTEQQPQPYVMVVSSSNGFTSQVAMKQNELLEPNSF
Outline: as §1

[6] = target: T5, EHF (Homo sapiens, UniProt Q9NZC4 1-300); conditions: protein: recombinant; tags: N-terminal GST; dsDNA, one strand shown
T5 sequence: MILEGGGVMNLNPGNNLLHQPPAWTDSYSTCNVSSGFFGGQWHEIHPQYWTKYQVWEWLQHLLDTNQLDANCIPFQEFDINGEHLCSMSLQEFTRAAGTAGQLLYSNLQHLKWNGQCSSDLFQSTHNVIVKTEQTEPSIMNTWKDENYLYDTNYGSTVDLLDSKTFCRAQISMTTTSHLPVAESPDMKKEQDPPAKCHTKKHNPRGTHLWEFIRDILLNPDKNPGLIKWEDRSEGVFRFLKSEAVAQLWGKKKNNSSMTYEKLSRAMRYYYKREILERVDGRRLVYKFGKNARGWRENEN
Outline: as §1

[7] = target: SPI1 (Homo sapiens, UniProt P17947 1-270); conditions: protein: recombinant; tags: N-terminal GST; dsDNA, one strand shown
Outline: as §1

[8] = target: SPIB (Homo sapiens, UniProt Q01892 1-262); conditions: protein: recombinant; tags: N-terminal GST; dsDNA, one strand shown
Sequence of SPIB (Q01892 whole entry): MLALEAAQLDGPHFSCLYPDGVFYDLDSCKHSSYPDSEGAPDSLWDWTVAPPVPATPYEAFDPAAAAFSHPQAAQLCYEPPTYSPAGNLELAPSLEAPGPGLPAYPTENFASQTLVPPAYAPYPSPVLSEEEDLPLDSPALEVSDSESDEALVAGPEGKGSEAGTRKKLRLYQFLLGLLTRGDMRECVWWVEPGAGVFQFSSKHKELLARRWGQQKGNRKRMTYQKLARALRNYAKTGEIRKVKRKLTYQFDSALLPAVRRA
Outline: as §1

[9] = target: T6, ELK3 (Homo sapiens, UniProt P41970 1-407); conditions: protein: recombinant; tags: N-terminal GST; dsDNA, one strand shown
T6 sequence: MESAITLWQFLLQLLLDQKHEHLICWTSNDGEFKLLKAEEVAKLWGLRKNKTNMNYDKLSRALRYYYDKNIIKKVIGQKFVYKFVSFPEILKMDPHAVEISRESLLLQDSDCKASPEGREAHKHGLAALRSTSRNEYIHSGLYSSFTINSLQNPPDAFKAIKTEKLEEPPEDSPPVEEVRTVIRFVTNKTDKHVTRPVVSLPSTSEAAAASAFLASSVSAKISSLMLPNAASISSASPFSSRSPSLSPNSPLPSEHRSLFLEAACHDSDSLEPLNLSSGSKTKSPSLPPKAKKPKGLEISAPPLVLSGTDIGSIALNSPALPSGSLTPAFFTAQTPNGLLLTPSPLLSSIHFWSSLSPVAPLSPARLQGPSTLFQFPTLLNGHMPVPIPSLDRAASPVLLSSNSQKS
Outline: as §1

[10] = target: T7, FEV (Homo sapiens, UniProt Q99581 1-238); conditions: protein: recombinant; tags: N-terminal GST; dsDNA, one strand shown
T7 sequence: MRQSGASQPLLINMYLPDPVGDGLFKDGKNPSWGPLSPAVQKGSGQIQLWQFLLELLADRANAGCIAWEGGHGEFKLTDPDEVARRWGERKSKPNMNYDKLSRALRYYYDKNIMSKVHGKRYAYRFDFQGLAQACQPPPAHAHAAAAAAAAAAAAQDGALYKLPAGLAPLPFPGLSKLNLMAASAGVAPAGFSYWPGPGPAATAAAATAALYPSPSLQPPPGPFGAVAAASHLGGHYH
Outline: as §1

[11] = target: ETV5 (Homo sapiens, UniProt P41161 1-510); conditions: protein: recombinant; tags: N-terminal GST; dsDNA, one strand shown
Sequence of ETV5 (P41161 whole entry): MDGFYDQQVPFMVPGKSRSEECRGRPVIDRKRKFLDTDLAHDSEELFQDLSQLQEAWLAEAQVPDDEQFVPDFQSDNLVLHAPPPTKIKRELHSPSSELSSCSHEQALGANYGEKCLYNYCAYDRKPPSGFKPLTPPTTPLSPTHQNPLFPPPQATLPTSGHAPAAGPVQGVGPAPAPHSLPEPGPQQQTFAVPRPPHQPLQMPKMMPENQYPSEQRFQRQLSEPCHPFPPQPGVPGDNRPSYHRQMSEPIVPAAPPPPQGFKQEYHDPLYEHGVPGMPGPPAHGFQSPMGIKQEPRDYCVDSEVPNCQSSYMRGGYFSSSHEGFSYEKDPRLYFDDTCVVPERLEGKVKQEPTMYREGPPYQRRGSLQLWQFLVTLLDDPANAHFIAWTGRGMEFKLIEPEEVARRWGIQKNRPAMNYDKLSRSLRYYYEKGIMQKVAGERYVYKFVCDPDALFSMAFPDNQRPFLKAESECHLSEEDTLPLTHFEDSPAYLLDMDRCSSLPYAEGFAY
Outline: as §1

[12] = target: HSF1 (Homo sapiens, UniProt Q00613 1-529); conditions: protein: recombinant; tags: N-terminal GST; chain copies: 3; dsDNA, one strand shown
Sequence of HSF1 (Q00613 whole entry): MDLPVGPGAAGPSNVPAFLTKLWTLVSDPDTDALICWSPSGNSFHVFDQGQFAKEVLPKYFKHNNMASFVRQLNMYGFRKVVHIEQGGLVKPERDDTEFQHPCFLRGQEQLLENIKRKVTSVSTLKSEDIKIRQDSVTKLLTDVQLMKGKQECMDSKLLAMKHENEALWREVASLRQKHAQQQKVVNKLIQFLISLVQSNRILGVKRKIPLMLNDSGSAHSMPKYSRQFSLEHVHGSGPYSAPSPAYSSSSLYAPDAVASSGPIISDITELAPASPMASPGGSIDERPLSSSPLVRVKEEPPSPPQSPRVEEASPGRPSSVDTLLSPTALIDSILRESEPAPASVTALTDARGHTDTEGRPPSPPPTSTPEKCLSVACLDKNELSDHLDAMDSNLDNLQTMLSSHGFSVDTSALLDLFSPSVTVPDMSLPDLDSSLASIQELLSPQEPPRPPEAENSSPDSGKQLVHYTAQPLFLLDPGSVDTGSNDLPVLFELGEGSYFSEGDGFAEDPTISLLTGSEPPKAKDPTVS
Outline: as §1

[13] = target: ELF4 (Homo sapiens, UniProt Q99607 1-663); conditions: protein: recombinant; tags: N-terminal GST; dsDNA, one strand shown
Sequence of ELF4 (Q99607 whole entry): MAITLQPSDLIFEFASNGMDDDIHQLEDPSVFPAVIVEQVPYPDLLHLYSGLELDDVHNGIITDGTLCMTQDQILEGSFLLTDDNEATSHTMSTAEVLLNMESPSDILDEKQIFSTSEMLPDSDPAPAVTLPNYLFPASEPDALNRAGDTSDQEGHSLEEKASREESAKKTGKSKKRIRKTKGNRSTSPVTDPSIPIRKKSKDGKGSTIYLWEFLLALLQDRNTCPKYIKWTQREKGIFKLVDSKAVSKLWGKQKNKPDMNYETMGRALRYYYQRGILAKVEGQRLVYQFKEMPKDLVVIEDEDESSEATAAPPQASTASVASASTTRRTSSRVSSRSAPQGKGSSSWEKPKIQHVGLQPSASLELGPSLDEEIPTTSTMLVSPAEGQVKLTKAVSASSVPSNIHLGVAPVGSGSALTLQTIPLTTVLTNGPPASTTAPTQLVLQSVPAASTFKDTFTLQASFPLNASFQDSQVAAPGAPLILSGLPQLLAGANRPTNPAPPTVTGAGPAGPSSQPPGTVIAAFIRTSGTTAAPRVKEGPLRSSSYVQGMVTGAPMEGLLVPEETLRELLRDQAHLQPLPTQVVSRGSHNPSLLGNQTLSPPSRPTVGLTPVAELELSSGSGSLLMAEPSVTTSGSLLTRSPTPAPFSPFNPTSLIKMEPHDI
Outline: as §1

[14] = target: T8, ELK4 (Homo sapiens, UniProt P28324-2 1-405); conditions: protein: recombinant; tags: N-terminal GST; dsDNA, one strand shown
T8 sequence: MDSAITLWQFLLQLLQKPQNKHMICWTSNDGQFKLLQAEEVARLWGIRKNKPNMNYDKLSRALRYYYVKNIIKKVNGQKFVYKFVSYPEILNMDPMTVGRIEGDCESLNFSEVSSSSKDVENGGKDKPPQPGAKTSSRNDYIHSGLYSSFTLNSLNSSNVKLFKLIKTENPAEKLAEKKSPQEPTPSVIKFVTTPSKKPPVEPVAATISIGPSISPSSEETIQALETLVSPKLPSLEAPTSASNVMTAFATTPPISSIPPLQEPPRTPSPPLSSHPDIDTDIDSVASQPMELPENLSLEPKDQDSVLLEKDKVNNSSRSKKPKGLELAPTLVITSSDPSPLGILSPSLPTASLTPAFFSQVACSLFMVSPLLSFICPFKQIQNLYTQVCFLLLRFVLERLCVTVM
Outline: as §1

[15] = target: T9, ETV2 (Homo sapiens, UniProt O00321 1-342); conditions: protein: recombinant; tags: N-terminal GST; dsDNA, one strand shown
T9 sequence: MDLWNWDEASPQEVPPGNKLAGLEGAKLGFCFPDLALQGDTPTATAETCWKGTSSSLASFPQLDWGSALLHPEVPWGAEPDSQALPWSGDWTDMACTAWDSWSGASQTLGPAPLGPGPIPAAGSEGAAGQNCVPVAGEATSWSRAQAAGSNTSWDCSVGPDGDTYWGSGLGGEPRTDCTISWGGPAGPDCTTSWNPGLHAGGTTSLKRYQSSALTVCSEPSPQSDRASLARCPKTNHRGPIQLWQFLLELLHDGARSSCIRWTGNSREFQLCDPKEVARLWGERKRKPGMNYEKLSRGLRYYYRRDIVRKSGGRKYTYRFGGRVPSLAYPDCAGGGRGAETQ
Outline: as §1

[16] = target: T10, ELF3 (Homo sapiens, UniProt P78545 1-371); conditions: protein: recombinant; tags: N-terminal GST; dsDNA, one strand shown
T10 sequence: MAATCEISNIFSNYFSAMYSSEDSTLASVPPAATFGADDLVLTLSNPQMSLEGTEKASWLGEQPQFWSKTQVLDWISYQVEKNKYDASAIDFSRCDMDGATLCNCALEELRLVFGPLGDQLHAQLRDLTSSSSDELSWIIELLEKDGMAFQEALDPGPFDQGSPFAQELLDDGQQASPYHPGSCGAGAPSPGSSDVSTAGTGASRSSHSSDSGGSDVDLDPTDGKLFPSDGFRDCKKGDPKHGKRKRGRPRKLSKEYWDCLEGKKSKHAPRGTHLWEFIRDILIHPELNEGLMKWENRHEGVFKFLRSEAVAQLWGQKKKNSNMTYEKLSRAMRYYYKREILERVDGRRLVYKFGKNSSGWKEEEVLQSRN
Outline: as §1

[17] = target: CRX (Homo sapiens, UniProt O43186 1-299); conditions: protein: recombinant; tags: N-terminal GST; dsDNA, one strand shown
Sequence of CRX (O43186 whole entry): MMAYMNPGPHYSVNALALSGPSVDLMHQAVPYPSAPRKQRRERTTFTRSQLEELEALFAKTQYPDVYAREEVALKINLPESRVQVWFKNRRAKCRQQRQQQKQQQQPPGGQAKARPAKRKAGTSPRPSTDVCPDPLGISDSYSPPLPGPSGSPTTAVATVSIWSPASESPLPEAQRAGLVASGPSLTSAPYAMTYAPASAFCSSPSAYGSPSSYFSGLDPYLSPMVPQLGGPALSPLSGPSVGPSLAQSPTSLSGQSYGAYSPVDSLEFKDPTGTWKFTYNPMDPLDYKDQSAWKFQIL
Outline: as §1

[18] = target: ETV1 (Homo sapiens, UniProt P50549 1-477); conditions: protein: recombinant; tags: N-terminal GST; dsDNA, one strand shown
Sequence of ETV1 (P50549 whole entry): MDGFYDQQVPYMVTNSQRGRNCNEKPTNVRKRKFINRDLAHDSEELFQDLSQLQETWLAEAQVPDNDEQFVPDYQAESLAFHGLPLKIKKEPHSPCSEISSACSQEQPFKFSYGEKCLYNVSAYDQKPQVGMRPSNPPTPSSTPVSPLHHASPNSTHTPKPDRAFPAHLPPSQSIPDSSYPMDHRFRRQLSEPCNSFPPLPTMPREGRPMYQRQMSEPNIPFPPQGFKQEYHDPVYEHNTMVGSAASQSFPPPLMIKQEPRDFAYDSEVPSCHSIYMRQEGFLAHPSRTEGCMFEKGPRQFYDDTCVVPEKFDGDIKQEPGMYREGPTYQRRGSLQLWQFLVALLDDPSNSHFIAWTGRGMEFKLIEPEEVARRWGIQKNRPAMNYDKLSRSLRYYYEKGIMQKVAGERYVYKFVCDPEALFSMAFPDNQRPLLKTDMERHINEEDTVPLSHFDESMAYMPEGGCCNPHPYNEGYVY
Outline: as §1

| Sequence | binding signal [1] | binding signal [2] | binding signal [3] | binding signal [4] | binding signal [5] | binding signal [6] | binding signal [7] | binding signal [8] | binding signal [9] | binding signal [10] | binding signal [11] | binding signal [12] | binding signal [13] | binding signal [14] | binding signal [15] | binding signal [16] | binding signal [17] | binding signal [18] |
| --- | --- | --- | --- | --- | --- | --- | --- | --- | --- | --- | --- | --- | --- | --- | --- | --- | --- | --- |
| TGCAAA | 1.13 fold enrichment (6-mer frequency, TF over GST control) | 1.11 fold enrichment (6-mer frequency, TF over GST control) | 1.07 fold enrichment (6-mer frequency, TF over GST control) | 1.14 fold enrichment (6-mer frequency, TF over GST control) | 1.19 fold enrichment (6-mer frequency, TF over GST control) | 1.16 fold enrichment (6-mer frequency, TF over GST control) | 1.14 fold enrichment (6-mer frequency, TF over GST control) | 1.12 fold enrichment (6-mer frequency, TF over GST control) | 1.14 fold enrichment (6-mer frequency, TF over GST control) | 1.12 fold enrichment (6-mer frequency, TF over GST control) | 1.09 fold enrichment (6-mer frequency, TF over GST control) | 1.06 fold enrichment (6-mer frequency, TF over GST control) | 1.13 fold enrichment (6-mer frequency, TF over GST control) | 1.14 fold enrichment (6-mer frequency, TF over GST control) | 1.08 fold enrichment (6-mer frequency, TF over GST control) | 1.2 fold enrichment (6-mer frequency, TF over GST control) | 1.01 fold enrichment (6-mer frequency, TF over GST control) | 1.14 fold enrichment (6-mer frequency, TF over GST control) |
| AAAGCT | 1.06 fold enrichment (6-mer frequency, TF over GST control) | 1.09 fold enrichment (6-mer frequency, TF over GST control) | 1.08 fold enrichment (6-mer frequency, TF over GST control) | 1.08 fold enrichment (6-mer frequency, TF over GST control) | 1.09 fold enrichment (6-mer frequency, TF over GST control) |  | 1.01 fold enrichment (6-mer frequency, TF over GST control) | 1.06 fold enrichment (6-mer frequency, TF over GST control) | 1.01 fold enrichment (6-mer frequency, TF over GST control) | 1.1 fold enrichment (6-mer frequency, TF over GST control) | 1.08 fold enrichment (6-mer frequency, TF over GST control) | 1.32 fold enrichment (6-mer frequency, TF over GST control) | 1.06 fold enrichment (6-mer frequency, TF over GST control) | 1.13 fold enrichment (6-mer frequency, TF over GST control) | 1.01 fold enrichment (6-mer frequency, TF over GST control) | 1.2 fold enrichment (6-mer frequency, TF over GST control) | 1.64 fold enrichment (6-mer frequency, TF over GST control) | 1.06 fold enrichment (6-mer frequency, TF over GST control) |
